Screens (PubChem)
Shown are actives, neighbours in structure and some others; about 2.4% of the full set was active somewhere.
APOBEC3G inh: APOBEC3G (human) deaminase inhibition. Q9HC16. inhibition, % at 20 µM. 330,000 tested, 0.28% active. recombinant A3G, ssDNA deamination FAM/TAMRA fluorescence;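 active = inhibition of at least 40% at 20 µM, with no more than 30% in the related APOBEC3A deaminase screen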;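 note: plate controls were DMSO wells with A3G for no effect and wells lacking A3G enzyme for full effect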
ADAM17 inh: inhibitors of human ADAM17. inhibition, % at 6.95 µM. P78536. 370,000 tested, 0.83% active. recombinant ADAM17, EDANS/DABCYL FRET peptide cleavage;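 active = inhibition above the mean of compounds lying between control limits plus 3 SD, set per campaign, cut at about 8.5% in these data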;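 note: 0% = DMSO-only wells as the low control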
APOBEC3A inh: human APOBEC3A DNA deaminase inhibition | 330,000 tested, 0.41% active | inhibition, % at 20 µM | AID 493011 | recombinant A3A, FAM/TAMRA ssDNA deamination fluorescence | P31941;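 active = at least 40% inhibition at 20 µM here, with at most 30% in a related deaminase screen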;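 note: plate controls were A3A with DMSO for no effect and wells lacking A3A enzyme for full effect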
ADAM10 inh: ADAM10 inhibition, QFRET primary screen; O14672; recombinant ADAM10, EDANS/DABCYL FRET peptide cleavage, 3 h; inhibition, % at 7 µM; 370,000 tested, 0.62% active;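 active = inhibition above a per-campaign cutoff equal to the mean of compounds falling between control-based bounds plus 3 SD, cut at about 20% in these data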;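 note: 0% = DMSO wells while the 100% control is not disclosed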
Target sequence (O14672 214-748 limits assumed): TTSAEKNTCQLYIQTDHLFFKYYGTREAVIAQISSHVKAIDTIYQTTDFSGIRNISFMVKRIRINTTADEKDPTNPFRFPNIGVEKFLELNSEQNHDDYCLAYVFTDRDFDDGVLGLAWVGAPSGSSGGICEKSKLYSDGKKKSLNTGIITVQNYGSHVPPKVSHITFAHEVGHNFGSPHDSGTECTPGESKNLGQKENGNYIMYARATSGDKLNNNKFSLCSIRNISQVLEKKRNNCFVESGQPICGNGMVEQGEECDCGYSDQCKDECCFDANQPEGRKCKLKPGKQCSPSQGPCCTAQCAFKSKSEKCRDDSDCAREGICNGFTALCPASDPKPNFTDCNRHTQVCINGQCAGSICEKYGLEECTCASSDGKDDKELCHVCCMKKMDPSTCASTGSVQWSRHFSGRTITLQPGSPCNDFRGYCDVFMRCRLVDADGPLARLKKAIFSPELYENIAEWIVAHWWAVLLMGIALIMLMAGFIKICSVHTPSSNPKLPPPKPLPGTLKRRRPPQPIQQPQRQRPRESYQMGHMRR
CendR NRP1 mod: NRP-1/CendR interaction modulation; inhibition, % at 25 µM; 360,000 tested, 0.85% active; O14786; FAM-RPARPAR peptide binding to NRP-1, fluorescence polarization;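 active = inhibition or corrected inhibition above about 18%, plus a signal ratio from 0.5 to 1.5, limit read from the data, passing the limit was not always enough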
ADAM10 confirm: confirmation of inhibitors of human ADAM10; shares compounds with ADAM10 inh; ADAM10 QFRET peptide cleavage, EDANS fluorescence; inhibition, % at 6.95 µM; 2,100 tested, 1% active; AID 743208;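 active = inhibition above about 20% chosen separately for each screening run, limit read from the data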;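 note: 0% = DMSO wells and 100% = marimastat wells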
ADAM17 ctr: ADAM17 inhibition, counter-screen for ADAM10 exosite hits; shares compounds with ADAM10 inh; ADAM17 QFRET peptide cleavage, EDANS fluorescence; inhibition, % at 6.95 µM; 2,100 tested, 0.5% active;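 active = mean triplicate inhibition above the solvent-only control wells' mean plus 3 SD, cut at about 12% in these data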;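 note: 0% = DMSO wells and 100% = marimastat wells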
* = called active by the depositor; · = no result given.

SMILES	APOBEC3G inh	ADAM17 inh	APOBEC3A inh	ADAM10 inh	CendR NRP1 mod	ADAM10 confirm	ADAM17 ctr
COC(=O)c1cc(NC(=O)CN(c2ccc(OC)cc2)S(=O)(=O)c2ccc(F)cc2)ccc1Cl	·	9	·	22*	7	10	2
CC1CCCN(S(=O)(=O)c2ccc(NC(=O)CN3C(=O)NC(C)(c4ccccc4)C3=O)cc2)C1 (centres undefined)	-13	5	10	20*	5	4	1
Cc1cc(NC(=O)CS(=O)(=O)c2cn(Cc3ccccc3Cl)c3ccccc23)no1	1	2	-3	2	-2	·	·
COc1ccc2c3c(cccc13)OC2=O	-1	-6	6	2	-19	·	·
COc1ccccc1C1=NC(c2ccc(C)cc2)N=C1C (centres undefined)	-6	6	-3	95*	-3	0	0
COc1ccc2c(c1)[C@@]1(NCCc3c1[nH]c1ccc(OC)cc31)C(=O)N2C	·	-2	·	7	·	·	·
Cc1ccc(-c2ccc(/C=C(\C#N)C(=O)Nc3cc(C)nn3-c3ccccc3)o2)cc1	-8	·	-1	·	·	·	·
Cc1ccc(S(=O)(=O)NCC2CN(S(=O)(=O)c3ccc(C)cc3)c3ccccc3C(=O)N2c2ccc(F)cc2)cc1 (centres undefined)	·	5	·	23*	·	2	1
O=[N+]([O-])c1cc(S(=O)(=O)Nc2cccc(C(F)(F)F)c2)ccc1-n1nnc2ccccc21	-7	6	-19	23*	2	-1	0
COc1cccc(S(=O)(=O)Nc2ccc(C(O)(C(F)(F)F)C(F)(F)F)cc2)c1	·	3	·	20*	3	-2	0
Oc1ccc(C[C@H]2CNC(=S)N2C[C@H]2CCCN2C[C@H](Cc2ccccc2)N2C[C@H](Cc3ccc(O)cc3)N(CCc3ccccc3)C2=S)cc1	·	7	·	28*	12	12	4
CCN1CCN(c2ccc(S(=O)(=O)N3CCCCC3)cc2NC(=O)c2cccc(OC(F)F)c2)CC1	3	-2	39	1	-2	·	·
Cc1[nH]nc(-c2ccc(O)cc2O)c1-c1nc2ccccc2s1	-9	-1	0	7	-8	·	·
COCCNC(=S)N(C)[C@H]1C[C@H]2c3[nH]c4c(-c5ccccc5)cccc4c3CCN2C[C@H]1[C@H](C)O	·	-33	·	-144	·	·	·
C[C@@H]1CN([C@H](C)CO)C(=O)c2cc(NC(=O)Nc3ccccc3)ccc2O[C@@H](C)CCCCO[C@H]1CN(C)S(=O)(=O)c1ccc(F)cc1	·	8	·	20*	·	6	2
O=C(CSC1CS(=O)(=O)c2cc([N+](=O)[O-])ccc21)NNC(=O)c1ccccc1 (centres undefined)	0	6	0	24*	9	-1	-1
O=c1[nH]c(C2CCN(S(=O)(=O)c3ccc(F)cc3)CC2)nc2c1nnn2Cc1ccc2c(c1)OCCO2	-1	1	-8	23*	-9	2	1
CC(C)N(c1cc(=O)nc2ccccn12)C(C)C	·	-3	·	-3	·	·	·
COc1cccc(CNc2ccc(Br)cn2)c1O	-7	5	-3	25*	11	0	0
C=CCC[C@H](CCCCC)OC(=O)/C=C/[C@@H](O)[C@H](O)C[C@@H](O)CC=C	·	7	·	21*	1	0	0
O=C(C1=C[C@H](c2csc3ccccc23)C[C@H](OCc2ccc(CO)cc2)O1)N1CCOCC1	-11	-1	-4	89*	9	1	0
O=C(O)c1ccccc1/C=N/NC(=S)NC1CCCCC1	-2	2	-5	23*	-3	4	1
CCCCCCCCN1C(=O)[C@@H](CC(=O)NCc2ccc(OC)c(OC)c2)C[C@@]2(C(=O)OC)C1=C[C@H](C(C)C)O[C@@H]2C1CC1	·	6	·	22*	·	12	3
Fc1ccc(NC(=S)Nc2cc(-c3ccccc3)[nH]n2)cc1Cl	-3	5	1	22*	-6	10	3
CC1CCC(NC(=O)c2cccc(S(=O)(=O)N3CCN(c4ccccc4)CC3)c2)CC1 (centres undefined)	-2	-2	4	-1	-7	·	·
SMILES	APOBEC3G inh	ADAM17 inh	APOBEC3A inh	ADAM10 inh	CendR NRP1 mod	ADAM10 confirm	ADAM17 ctr
O=S(=O)(Nc1cccc2cccnc12)c1ccc(S(=O)(=O)N2CCCC2)cc1	4	5	1	22*	-12	3	2
COC(=O)[C@]12C[C@H](CC(=O)NCCCCc3ccccc3)C(=O)N(Cc3ccc4c(c3)OCO4)C1=C[C@H](C(C)C)O[C@@H]2C1CC1	·	6	·	21*	·	6	3
COC(=O)c1ccc(CSc2nc3ccccc3c(=O)n2-c2ccc(OC)c(OC)c2)o1	-3	-1	-2	8	-12	·	·
CCN(CC)C(=O)CC[C@H]1CC[C@]2(CCCN(Cc3ccc(Br)cc3)C2)O1	·	-4	·	-2	·	·	·
Cn1c(NCc2cc(Br)ccc2O)nc2ccccc21	-3	5	-3	21*	4	1	0
Cc1ccc(F)cc1C(=O)N1CCCC(c2nc(-c3cccs3)no2)C1 (centres undefined)	·	3	·	-2	·	·	·
Cc1ccc(S(=O)(=O)N2CCCC(C(=O)Nc3c(C)n(C)n(-c4ccccc4)c3=O)C2)cc1 (centres undefined)	·	0	·	0	·	·	·
Oc1ccc(C[C@H]2CNC(=S)N2CC2CCCN2C[C@H](Cc2ccccc2)N2C[C@H](Cc3ccc(O)cc3)N(CC3CCCCC3)C2=S)cc1 (some centres undefined)	·	4	·	25*	-5	15	6
Cc1ccc(OCc2nnc(SCC(=O)c3ccccc3)n2-c2ccccc2)cc1	-8	6	-1	16	-1	·	·
CCNS(=O)(=O)c1ccc(CCC(=O)Nc2cc(Cl)ccc2Oc2ccccc2)cc1	-7	6	-4	21*	-2	4	2
CCN(CC(=O)Nc1ccccc1C(F)(F)F)C(=O)CN1C(=O)NC2(CCCCC2)C1=O	-6	-1	-1	-2	10	·	·
CN1C(=O)c2cc(NS(=O)(=O)c3ccc(F)cc3)ccc2OC[C@H]2O[C@@H](CC(=O)NCC(F)(F)F)CC[C@@H]21	·	-18	·	26*	·	13	3
O=C(Cc1cccc2ccccc12)Nc1cc(Cl)ccc1C(=O)O	-3	4	-2	23*	-32	1	0
CC(C)C[C@@H]1COc2cc(N3CCOCC3)ccc2S(=O)(=O)N1	·	-3	·	-12	·	·	·
C[C@@H]1CCCCO[C@@H](CN(C)C(=O)Nc2ccc(C(F)(F)F)cc2)[C@@H](C)CN([C@H](C)CO)C(=O)c2cc(NS(=O)(=O)c3ccc(Cl)cc3)ccc2O1	·	16*	·	45*	·	9	1
O=[N+]([O-])c1ccc(-c2cnc(SCc3ccccc3Cl)[nH]2)cc1	-2	1	22	20*	-5	5	2
